HepG2 viability: kills HepG2 cells in TGF-b inhibitor counter-screen; Potency, µM (top dose mostly 46.1 µM), hits mostly cytotoxic; hit rate 0.76% among 410,000; HepG2 CAGA-GFP viability, ATP luminescence, 18 h
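CellTiter-Glo luminescence gave cytotoxicity after 18 hours at 37 degrees C. The cells were HepG2 CAGA-GFP in 1% FBS DMEM, stimulated with 500 pg/mL TGF-beta after compound addition. %Activity was normalised to no-cell wells (complete cell-killing) and DMSO (no toxicity), and curves were fitted and classified.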
ATXN2 expr inh: inhibitors of ATXN2 expression; HEK-293 ATXN2-luciferase reporter, luminescence, 24 h; Potency, µM (titrated, usually from 57 µM), hits mostly inhibitors; hit rate 0.72% among 360,000; AID 1745845; note: nearly all actives have a fitted effect of over 55% in size
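ATXN2-luciferase reporter cells (luciferase flanked by upstream and downstream ATXN2 gene portions) were treated 24 h at 37 °C with compounds at up to 57 uM. SteadyGlo luminescence gave expression; GF-AFC fluorescence gave viability.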
Nrf2 inh: Nrf2 pathway inhibition; hit rate 2.1% among 360,000; AID 504444; A549 ARE-Fluc reporter, luciferase luminescence, 18-24 h; Potency, µM (titrated, usually from 46 µM), usual class: inhibitors; note: nearly all actives have a fitted effect of over 60% in size
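Nrf2 function is reported as luminescence of an ARE-controlled luciferase in A549 cells. Compounds were tested at several concentrations, and a CellTiter-Fluor read on the same wells flagged cytotoxicity.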
TGFb SMAD3 inh: blocks TGF-b signaling; Potency, µM (top dose mostly 46.1 µM), usual class: inhibitors; hit rate 1.2% among 410,000; HepG2 CAGA-GFP TGF-b/SMAD3 reporter, GFP fluorescence, 18 h; TGF-beta stimulated, 500 pg/mL final; AID 588855; note: nearly all actives have a fitted effect of over 65% in size
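Using HEPG2 CAGA-GFP reporter cells at 1000 cells/well, we pinned test compounds, stimulated with recombinant TGF-beta (500 pg/mL final) and measured total well GFP after 18 h.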
S2 tox: cell viability loss in ATXN counter-screen; S2 cells (HEK-293 line with an ATXN2-luciferase reporter) viability, CellTiter-Fluor protease fluorescence, 24 h; Potency, µM (series often up to 56.7 µM), usual class: cytotoxic; hit rate 0.49% among 400,000; note: nearly all actives have a fitted effect of over 40% in size
A549 tox: kills or reduces viability of A549 cells in Nrf2 counter-screen; A549 ARE-Fluc cells, CellTiter-Fluor viability, 18-24 h; Potency, µM (titrated, usually from 46 µM), actives largely listed as inhibitors; hit rate 0.16% among 390,000; AID 504648
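A549 ARE-Fluc cells in 5% FBS OPTI-MEM, 5000 cells/well, rested 2 h then exposed to compounds in concentration-response for 18-24 h at 37 °C. Viability by CellTiter-Fluor fluorescence (Ex 405/Em 525) after 30 min; luciferase luminescence (BugLite, 15 min, RT) read afterwards.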
A number is an active result; ! = a repeat was not active; [ ] = another dose, or the depositor's remark. Sampled rows, rich in hits. Any-hit rate of the full collection: about 3.8%. Calls come from the whole dose curve; as a rule, active = well fitted curve in the direction sought with a large enough effect; inconclusive = small, poorly fitted or top-dose-only effect, or another doubt; inactive = no such curve, though single readings can be large; an effect the other way counts as inactive or inconclusive.

Screening CC(C)C[C@H](NC(=O)c1nc[nH]c1C(=O)N[C@@H](CC(C)C)C(=O)OC(C)(C)C)C(=O)OC(C)(C)C returned HepG2 viability inactive, ATXN2 expr inh inconclusive, Nrf2 inh 25.9µM, TGFb SMAD3 inh inconclusive, S2 tox 22.4µM and A549 tox inconclusive.
Screening Nc1c(C(=O)Nc2ccc(F)cc2)sc2nc(-c3ccco3)ccc12 returned HepG2 viability inactive, ATXN2 expr inh inactive, Nrf2 inh inactive, TGFb SMAD3 inh inactive and A549 tox inactive.
For COc1ccc(-c2cc(-c3cc(F)ccc3O)[nH]n2)cc1OC the results were HepG2 viability inactive, ATXN2 expr inh inactive, Nrf2 inh inactive, TGFb SMAD3 inh inactive, S2 tox inactive and A549 tox inactive.
COCCN(Cc1cc2cc3c(cc2nc1Cl)OCO3)C(=O)Nc1ccc(OC)cc1 was read as HepG2 viability inactive, Nrf2 inh 7.3µM, TGFb SMAD3 inh inactive, S2 tox inactive and A549 tox inactive.
Screening COC(=O)c1ccc2c(=O)n(CCCCCC(=O)NC(C)C)c(=O)[nH]c2c1 returned HepG2 viability inactive, ATXN2 expr inh inactive, Nrf2 inh inactive, TGFb SMAD3 inh 25.1µM!, S2 tox inactive and A549 tox inactive.
CCn1c(C)nnc1SCC(=O)Nc1ccc(OC)cc1 was read as HepG2 viability 6.31µM, TGFb SMAD3 inh inactive and S2 tox inactive.
CC(=O)NC(=S)Nc1cc(C(F)(F)F)ccc1N1CCOCC1 was read as HepG2 viability inactive, ATXN2 expr inh inactive, Nrf2 inh 26µM, TGFb SMAD3 inh inconclusive, S2 tox inactive and A549 tox inactive.
For CCOC(=O)C1CCN(c2c(C(=O)c3ccc(OCC)cc3)cnc3ccc(OC)cc23)CC1 the results were HepG2 viability inactive, ATXN2 expr inh inconclusive, Nrf2 inh inactive, TGFb SMAD3 inh 8.91µM, S2 tox inconclusive and A549 tox inactive.
Screening COCCn1c(C)cc(C2=NNC(=NC3CC3)SC2)c1C returned HepG2 viability 10µM, ATXN2 expr inh 0.212µM, Nrf2 inh 0.581µM, TGFb SMAD3 inh inactive, S2 tox inconclusive and A549 tox inactive.
For N#C/C(=C\c1ccc(Oc2ccc(C(F)(F)F)cc2[N+](=O)[O-])cc1)c1nc2ccccc2[nH]1 the results were HepG2 viability inactive, ATXN2 expr inh inactive, Nrf2 inh 16µM, TGFb SMAD3 inh inconclusive, S2 tox inactive and A549 tox inconclusive.
Screening Cc1cc(C(=O)N2CCN(c3cccc(Cl)c3)CC2)c2c(C)nn(-c3ccccc3Cl)c2n1 returned HepG2 viability inactive, ATXN2 expr inh inconclusive, Nrf2 inh 18.4µM, TGFb SMAD3 inh inconclusive, S2 tox inconclusive and A549 tox inactive.
CN(c1ccccc1)S(=O)(=O)c1cccc(NC(=O)c2cccc(C#N)c2)c1 was read as HepG2 viability inactive, ATXN2 expr inh inconclusive, Nrf2 inh inconclusive, TGFb SMAD3 inh inactive, S2 tox inactive and A549 tox inconclusive.
`CCCCC(=O)OC1=C(C(=O)c2ccccc2)N(C)S(=O)(=O)c2ccccc21` gave HepG2 viability inactive, ATXN2 expr inh inactive, Nrf2 inh inconclusive, TGFb SMAD3 inh 17.8µM, S2 tox inactive and A549 tox inconclusive.
Screening O=C(Cc1ccccc1)Nc1ncnc2c1C(c1ccccc1)c1c(ccc3ccccc13)O2 (stereo not drawn) returned HepG2 viability inactive, ATXN2 expr inh inactive, Nrf2 inh 5.2µM, TGFb SMAD3 inh inconclusive, S2 tox inactive and A549 tox inconclusive.
`COc1ccccc1N(C(=O)c1csnn1)C(C(=O)NC1CCCC1)c1ccccc1` (stereo not drawn) gave HepG2 viability inactive, ATXN2 expr inh inactive, Nrf2 inh inactive, TGFb SMAD3 inh inactive, S2 tox inactive and A549 tox inactive.
CC(O)C(C(=O)OCc1ccc([N+](=O)[O-])cc1)N1C(=O)c2ccccc2C1=O (stereo not drawn) was read as HepG2 viability inactive, ATXN2 expr inh inactive, Nrf2 inh inactive, TGFb SMAD3 inh inactive, S2 tox inactive and A549 tox inactive.
For CCCS(=O)(=O)c1nc(S(=O)(=O)c2ccc(C)cc2)c(N2CCN(CCO)CC2)s1 the results were HepG2 viability inactive, Nrf2 inh inconclusive, TGFb SMAD3 inh inactive and A549 tox inactive.
For CN(C(=O)c1cccc(NC(=O)Cc2ccc(NC(=O)C3CCN(C(=O)C4CC4)CC3)cc2)c1)C1CCCCC1 the results were HepG2 viability inactive, ATXN2 expr inh inactive, Nrf2 inh inactive, TGFb SMAD3 inh inactive, S2 tox inactive and A549 tox inactive.
`Cc1ccccc1-c1noc(-c2ccc(N3CCN(C)CC3)c([N+](=O)[O-])c2)n1` gave HepG2 viability inactive, ATXN2 expr inh inactive, Nrf2 inh inactive, TGFb SMAD3 inh inconclusive, S2 tox inactive and A549 tox inactive.
O=C(NCc1ccccn1)c1cccc(NS(=O)(=O)c2cccc(F)c2)c1 was read as HepG2 viability inactive, ATXN2 expr inh inactive, Nrf2 inh inactive, TGFb SMAD3 inh inactive, S2 tox inactive and A549 tox inactive.
Screening O=C(Nc1c2c(nn1-c1ccccc1)CS(=O)C2)c1ccco1 (stereo not drawn) returned HepG2 viability inactive, ATXN2 expr inh inactive, Nrf2 inh inactive, TGFb SMAD3 inh inactive, S2 tox inactive and A549 tox inactive.
Cc1ccc(N2CCN(C(=O)c3cn(C)c4ccc(S(=O)(=O)N5CCCC5)cc4c3=O)CC2C)cc1 (stereo not drawn) was read as HepG2 viability inactive, Nrf2 inh inactive, TGFb SMAD3 inh inactive and A549 tox inactive.
For CCCCC(=O)Nc1ccc(NC(=O)c2ccc([N+](=O)[O-])cc2)cc1OC the results were HepG2 viability inactive, ATXN2 expr inh inactive, Nrf2 inh inactive, TGFb SMAD3 inh inconclusive, S2 tox inactive and A549 tox inactive.
For Cc1cc(C)cc(NC(=O)CCC(=O)N2CCSc3ccccc32)c1 the results were HepG2 viability inactive, ATXN2 expr inh inactive, Nrf2 inh inactive, TGFb SMAD3 inh 11.2µM!, S2 tox inconclusive and A549 tox inactive.
`OC(COc1ccccc1)CN1CCN(C(c2ccccc2)c2ccccc2)CC1` (stereo not drawn) gave HepG2 viability inactive, ATXN2 expr inh inactive, Nrf2 inh inactive, TGFb SMAD3 inh 14µM, S2 tox inactive and A549 tox inactive.
`CCn1c(=O)[nH]c2cc(C(=O)Nc3cc(C)cc(C)c3)ccc2c1=O` gave HepG2 viability inactive, ATXN2 expr inh inactive, Nrf2 inh 16µM, TGFb SMAD3 inh inactive, S2 tox inactive and A549 tox inactive.
`Cc1cnc(C(=O)OCC(=O)N2C(C)CCCC2C)cn1` (stereo not drawn) gave HepG2 viability inactive, Nrf2 inh inactive, TGFb SMAD3 inh inactive, S2 tox inconclusive and A549 tox inactive.
For C#CCOCCOCCOCCNc1nc(N2CCN(C(=O)CCCCCCCCCCNC(=O)[C@H](CCC(=O)O)n3cc(CCCCCN)nn3)CC2)nc(N2CCN(C(=O)CCCCCCCCCCNC(=O)[C@@H]([C@H](C)O)n3cc(C)nn3)CC2)n1 the results were HepG2 viability inactive, ATXN2 expr inh inactive, Nrf2 inh inactive, TGFb SMAD3 inh inactive, S2 tox inactive and A549 tox inactive.
`COc1ccc(NS(=O)(=O)c2ccc(C)c(C(=O)N(C)CCc3ccc(OC)c(OC)c3)c2)cc1` gave HepG2 viability inactive, ATXN2 expr inh inactive, Nrf2 inh 21µM, TGFb SMAD3 inh inactive, S2 tox inactive and A549 tox inactive.
